These results are taken from the supplement of paper PMC13380429.

Each structure is given as a SMILES string.

Experiment [1] concerns Vero E6 infected with SARS-CoV-2. As to the kind of experiment: morphology score (similarity to uninfected cells); higher = more like uninfected cells. Conditions: 24 h.
The test system is the same in experiment [2]. The experiment in a line: SARS-CoV-2 infection rate relative to infected DMSO; higher = more infection, active = 60 or less. Conditions: 24 h.

On to `Cc1ncc(CO)c(/C=N/NC(=O)c2ccncc2)c1O` [pyridoxal-isonicotinoyl-hydrazone] (10 µM), for which, in experiment [1], the morphology score was -0.0797. In addition, in experiment [2], the SARS-CoV-2 infection rate is 100% (inactive).
The like results for `Oc1ccc2[nH]cc(C3=CCNCC3)c2n1` (10 µM) were, in that order, 0.00585 and 90% (inactive).
The matching figures for `CC(C)n1nccc1-c1ncccc1COc1cccc(O)c1C=O` [voxelotor] (10 µM): 0.188 and 102% (inactive).
The matching figures for `CC1(C)S[C@@H]2[C@H](NC(=O)C(C(=O)O)c3ccccc3)C(=O)N2[C@H]1C(=O)O` (stereo not given in full) [carbenicillin] (10 µM): 0.0766 and 104% (inactive).
For the compound `CC[C@H]1CN2CC[C@H]1C[C@@H]2[C@@H](O)c1ccnc2ccc(OC)cc12` [hydroquinidine] (10 µM), the morphology score in experiment [1] turned out to be 0.301. Moreover, the SARS-CoV-2 infection rate in experiment [2] was 90% (inactive).
The matching figures for `CCCCNc1nc(N)c2[nH]c(=O)n(Cc3ccc(OCCN(C)C)nc3)c2n1` (10 µM): 0.0113 and 103% (inactive).
For `NC(=O)[C@H]1CCS[C@@H]2C[C@]3(CCCN3C(=O)Cc3ccc(NC(=O)COc4ccc(Cl)cc4Cl)cc3)C(=O)N12` (10 µM), the morphology score in experiment [1] is -0.263. For the same compound, the SARS-CoV-2 infection rate in experiment [2] is 111% (inactive).
In the case of `O=C(O)c1cc(O)c2c(Cl)cc(Cl)cc2n1` [5,7-dichlorokynurenic-acid] (10 µM), in experiment [1], the morphology score was -0.0314. In experiment [2], the SARS-CoV-2 infection rate was 104% (inactive).
The like results for `NS(=O)(=O)c1cc2c(cc1Cl)NC(CC1CCCC1)NS2(=O)=O` (stereo not given) [cyclopenthiazide] (10 µM) were, in that order, 0.129 and 100% (inactive).
The like results for `Cc1oc(-c2ccccc2)nc1CCOc1ccc(CC2SC(=O)NC2=O)c2sccc12` (stereo not given) [edaglitazone] (10 µM) were, in that order, 0.29 and 90.5% (inactive).
In turn, `CCCCC/C=C\C=C\CCCCCCCCC(=O)O` [trans-10,cis-12-conjugated-linoleic-acid] (10 µM) came in with a morphology score in experiment [1] of 0.0778. For the same compound, in experiment [2], the SARS-CoV-2 infection rate is 104% (inactive).
With `Cc1c(C)c2c(c(C)c1OC(=O)CCC(=O)O)CC[C@@](C)(CCC[C@H](C)CCC[C@H](C)CCCC(C)C)O2` [D-alpha-tocopheryl-succinate] (10 µM), the morphology score in experiment [1] was found to be 0.0385. Moreover, the SARS-CoV-2 infection rate in experiment [2] is 101% (inactive).
The like results for `Nc1ncnc2[nH]nc(Nc3ccc(F)cc3)c12` (0.833333 µM) were, in that order, -0.00281 and 95.5% (inactive).
As for `CCC1(c2ccccc2)C(=O)NCNC1=O` [primidone] (10 µM), the morphology score in experiment [1] is 0.097. The SARS-CoV-2 infection rate in experiment [2] was 102% (inactive).
The matching figures for `CS(=O)(=O)c1ccc(-c2cn3ccccc3n2)cc1` [zolimidine] (10 µM): 0.211 and 85% (inactive).
The like results for `O=C(Nc1ccc(O)cc1)c1ccccc1O` [N-salicoylaminophenol] (10 µM) were, in that order, 0.168 and 102% (inactive).
Take `N=C(N)NCCC[C@H](N)C(=O)O` [L-arginine] (10 µM): in experiment [1], the morphology score is 0.0506. In addition, in experiment [2], the SARS-CoV-2 infection rate is 113% (inactive).
For `Cc1nc2c([nH]1)-c1ccccc1N(C(=O)c1ccc(NC(=O)c3ccccc3-c3ccccc3)cc1)CC2` [conivaptan] (10 µM), the morphology score in experiment [1] was determined as 0.193. In addition, the SARS-CoV-2 infection rate in experiment [2] is 107% (inactive).
In turn, `CN(c1ccccc1CNc1nc(Nc2ccc3c(c2)CC(=O)N3)ncc1C(F)(F)F)S(C)(=O)=O` (10 µM) had a morphology score in experiment [1] of 0.0447. The SARS-CoV-2 infection rate in experiment [2] was 114% (inactive).
The like results for `CCNCCS(=O)(=O)NC[C@@]1(c2ccccc2)SC(NC(=O)C(C)(C)C)=NN1C(=O)C(C)(C)C` [litronesib] (10 µM) were, in that order, -0.218 and 100% (inactive).
On to `Nc1nccc(-c2c(-c3ccc(F)cc3)ncn2C2CCCCC2)n1` (0.833333 µM), for which the morphology score in experiment [1] was determined as 0.197. The SARS-CoV-2 infection rate in experiment [2] was 103% (inactive).
The matching figures for `O=C(O)c1ccccc1NCCc1ccccc1` [tromaril] (10 µM): -0.0774 and 105% (inactive).
The like results for `NCCNc1ccc(NCCN)c2c1C(=O)c1ccncc1C2=O` [pixantrone] (10 µM) were, in that order, 0.328 and 71% (inactive).
The like results for `CSc1ccc([C@H]2CN3CCC[C@H]3c3ccccc32)cc1` (racemic) (10 µM) were, in that order, 0.328 and 86.5% (inactive).
Compound `CN(C)N(C)C(=O)[C@@]1(Cc2ccccc2)CCCN(C(=O)[C@@H](Cc2c[nH]c3ccccc23)NC(=O)C(C)(C)N)C1` [anamorelin] (10 µM) returned a morphology score in experiment [1] of 0.0474. The SARS-CoV-2 infection rate in experiment [2] is 98.5% (inactive).
Take `NC(=S)N/N=C/c1ccncc1` [perchlozone] (10 µM): in experiment [1], the morphology score is -0.0589. For the same compound, the SARS-CoV-2 infection rate in experiment [2] was 114% (inactive).
The like results for `Nc1nc(=O)c2nc(CNc3ccc(C(=O)N[C@@H](CCC(=O)O)C(=O)O)cc3)cnc2[nH]1` [folic-acid] (10 µM) were, in that order, 0.207 and 102% (inactive).
On to `COc1ccc(-n2nc(C(F)(F)F)cc2-c2ccc(Cl)cc2)cc1` (0.833333 µM), for which the morphology score in experiment [1] was -0.0472. In addition, the SARS-CoV-2 infection rate in experiment [2] is 101% (inactive).
For `CCN(CC)C(=O)N[C@H]1C=C2c3cccc4[nH]cc(c34)C[C@H]2N(C)C1` [lisuride] (10 µM), the morphology score in experiment [1] was -0.111. In experiment [2], the SARS-CoV-2 infection rate is 110% (inactive).
The like results for `C[C@@H]1NC(=O)[C@@H](N)CNC(=O)[C@H](C2CCNC(=N)N2)NC(=O)/C(=C/NC(N)=O)NC(=O)[C@H](CNC(=O)CC(N)CCCN)NC1=O.N=C1NCC[C@H]([C@@H]2NC(=O)/C(=C/NC(N)=O)NC(=O)[C@H](CNC(=O)C[C@@H](N)CCCN)NC(=O)[C@H](CO)NC(=O)[C@@H](N)CNC2=O)N1` [capreomycin] (10 µM) were, in that order, 0.148 and 100% (inactive).
